Results from the OligoGym collection.

biological target: C3orf64; test: pooled miR-30 sensor sort-seq; sequence = guide strand; details: shRNA
Note: reference of the scale not given here.

Point of comparison: TTAGTTGATCTAAAAACCCAAG, sensor-assay potency score (higher = more potent) -1.13. Against it:
- TAGAAGACTGTTCCAATCCTTT — higher, -0.485
- TTCATCTTCACAGTTGTACAGT — higher, 0.304
- TATAACATGGTCCTATAGCTTG — higher, -1.11
- TATAGGTCTGAAGTTGAGCTGA — higher, 0.14
- TAACATGTTGTAATTCTTCTTA — higher, 0.391
- TATAGCTTTGTAGCTCAGCAAA — lower, -1.7

biological target: C4orf27; test: as above; details: shRNA

Point of comparison: TCTACTGGAACAACCAAGCCTG, sensor-assay potency score (higher = more potent) -0.00895. Against it:
- TTCTTTTCGAAGGTCACTGGAG — lower, -0.538
- TTTATCTACTGGAACAACCAAG — lower, -0.789
- TATTTCTCTAAGTTTTTTCGTC — lower, -0.0754
- TATGTTCTCTTGACTTCTGTTT — lower, -0.298
- TTATACAATTTTTCTTTGCTTC — lower, -0.21
- TTCTCTTGAGGTCAGCATCTGT — lower, -0.164
- TTATCTACTGGAACAACCAAGC — lower, -0.86
- TAATGGTCTGGAACTCAGGAGG — lower, -0.721
- TATAATGATTTTCTACTTCTTT — lower, -0.484
- TTAGTCTCTCCTCATCACTTGC — lower, -0.932
- TTCATCATTAGCAAACTGCACA — lower, -0.513

biological target: C4orf45; test: as above; details: shRNA

Point of comparison: TTTTTCTAACGCCAGATGCTGT, sensor-assay potency score (higher = more potent) -0.936. Against it:
- TAGGTGGTTTGGAAGCTCTTGG — higher, -0.261
- TTAGGTGGTTTGGAAGCTCTTG — higher, -0.244
- ATAAATATCTGAGATCTCCAGT — higher, 0.467
- TAATCCTTTATGTAGTCTGGAC — higher, -0.844
- TTATACTGTGGTATTCTCCAAC — higher, -0.109
- TTATATTTTGCTGGCAAGCTTC — lower, -1.08
- TTCCTTTTTTGGTAGCTTCGGC — higher, -0.246
- TTTTGGTAGCTTCGGCAGCTTA — lower, -1.74
- TTATGTAGTCTGGACCTGTAAA — lower, -1.37
- TATTTTGCTGGCAAGCTTCTAT — higher, -0.0491
- TCTCTGATCAGTGTCCTCGAAA — lower, -0.979

biological target: C5AR1; test: as above; details: shRNA

Point of comparison: TTCTACTTGTCTGTATTCTGAG, sensor-assay potency score (higher = more potent) 0.386. Against it:
- TAACTCACTTACAAGAGCTTAG — lower, -0.132
- TACTTGTCTGTATTCTGAGTTC — lower, -0.656
- TCTTCAGTCAACACGTTCCGGA — lower, -0.631
- TCTACTTGTCTGTATTCTGAGT — lower, -0.792
- TACATATTTTCCAACTTGCCAT — lower, -0.462
- TGAAAGTGTAACAAATCGTGAG — lower, 0.282
- TGATGCTGTACAATGGACGTGA — higher, 0.655
- TTCAGTCAACACGTTCCGGAGG — lower, -1.26
